# Reference: PubChem BioAssay (EPA / NIEHS)
# Calls of active or inactive are those of the source. How the source made its calls: active means hit-call score of the fitted dose curve at least 0.9, where 1 is the maximum; inactive means score below 0.9.
# What was measured:
# [1] = APR_HepG2_CellLoss_72hr: Apredica 72-hour HepG2 Assay for Cell Loss (AID 2282915); settings: high-content imaging
# Procedure, shortened: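 Cell number comes from Hoechst 33342-labelled nuclei, imaged at 20x after 3.7% formaldehyde fixation. Dosing was 0.39–200 uM, ten concentrations in duplicate, 0.5% DMSO final, for 72 h. Bidirectional fit relative to DMSO baseline.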
# [2] = APR_HepG2_P-H2AX_72hr: Apredica 72-hour HepG2 Assay for H2AX Phosphorylation (AID 2282916); settings: imaging, actives raise or lower the signal;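 further: phospho-histone H2A.x immunostain intensity per cell marking DNA damage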
# Procedure, shortened: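 Following 72 hr treatment with 0.39–200 uM compound, HepG2 cells were formaldehyde-fixed, permeabilized and stained for phospho-H2A.x; signal was measured by high-content imaging and fitted bidirectionally against DMSO controls.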
# [3] = APR_HepG2_MitoMembPot_72hr: Apredica 72-hour HepG2 Assay for Mitochondrial Membrane Potential (AID 2282917); settings: imaging, actives raise or lower the signal
# Procedure, shortened: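 Membrane potential read by MitoTracker Red CMXRos (250 nM, 30 min, pre-fixation) fluorescence imaging of HepG2 after 72 hr exposure. Ten concentrations, 0.39–200 uM, duplicate wells, 0.5% DMSO; fitted in both directions against DMSO baseline.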
# [4] = APR_HepG2_MitoticArrest_72hr: Apredica 72-hour HepG2 Assay for Mitotic Arrest (AID 2282918); settings: high-content imaging, actives raise or lower the signal
# Procedure, shortened: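 HepG2 cells were exposed for 72 hr to compound at 0.39–200 uM (10 concentrations, duplicate) in 0.5% v/v DMSO, fixed in 3.7% formaldehyde, immunostained for phospho-histone H3 with Hoechst 33342 and imaged by high-content fluorescence; bidirectional fits versus DMSO.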
# [5] = APR_HepG2_StressKinase_72hr: Apredica 72-hour HepG2 Assay for Stress Kinase (AID 2282921); settings: HepG2 stress kinase (phospho-c-Jun) imaging, actives raise or lower the signal
# Procedure, shortened: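 Fluorescence intensity of Cy3-tagged anti-phospho-c-Jun antibody, quantified per cell from Hoechst-defined nuclei across six images per well, served as the read-out following 72 h exposure (0.39–200 uM, 0.5% v/v DMSO).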
# [6] = APR_HepG2_StressKinase_24hr: Apredica 24-hour HepG2 Assay for Stress Kinase (AID 2282922); settings: HepG2 stress kinase (phospho-c-Jun) imaging, actives raise or lower the signal
# Procedure, shortened: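 HepG2, 24 hr dosing, 0.39–200 uM in duplicate, 0.5% DMSO; formaldehyde fix (3.7%), 0.5% Triton X-100; anti-phospho-c-Jun + Cy3 secondary, Hoechst counterstain; ArrayScan imaging; bidirectional curve fit vs DMSO baseline.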
# [7] = APR_HepG2_p53Act_72hr: Apredica 72-hour HepG2 Assay for p53 Activation (AID 2282923); settings: high-content imaging, actives raise or lower the signal;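 further: average cellular p53 protein immunofluorescence intensity in HepG2 cells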
# Procedure, shortened: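 HepG2 monolayers receive test compounds in duplicate at ten concentrations (0.39 through 200 uM) for 72 hr. They are then formaldehyde-fixed, antibody-labelled for p53, Hoechst-stained and imaged, with activity fitted bidirectionally versus DMSO.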
# [8] = APR_HepG2_MitoMass_72hr: Apredica 72-hour HepG2 Assay for Mitochondrial Mass (AID 2282924); settings: high-content imaging, actives raise or lower the signal;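 further: MitoTracker Red CMXRos stain intensity per cell imaged as mitochondrial mass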
# Procedure, shortened: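 HepG2, 72 hr cmpd, 10 conc 0.39–200 uM in dup, DMSO 0.5% v/v. MitoTracker Red CMXRos 250 nM 30 min pre-fix; formaldehyde 3.7% fix 30 min RT. HCS imaging, gain/loss fit vs DMSO.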
# [9] = APR_HepG2_NuclearSize_72hr: Apredica 72-hour HepG2 Assay for Nuclear Size (AID 2282925); settings: high-content imaging, actives raise or lower the signal
# Procedure, shortened: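 HepG2; cpd 0.39–200 uM, 10 conc, duplicate; 72 h; DMSO 0.5% v/v; fix 3.7% formaldehyde 30 min RT; Triton permeabilization; Hoechst 2 ug/mL; HCS imaging 20x; nuclear diameter; gain/loss fit vs DMSO.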
Structure (SMILES),outcome [1],outcome [2],outcome [3],outcome [4],outcome [5],outcome [6],outcome [7],outcome [8],outcome [9],AC50 [3],AC50 [2],AC50 [4],AC50 [7],AC50 [8]
CCCCN(CCCC)N=O,inactive,inactive,inactive,inactive,inactive,inactive,inactive,inactive,inactive,,,,,
CCCCc1ccccc1,,inactive,inactive,inactive,inactive,inactive,,inactive,inactive,,,,,
CCNc1nc(Cl)nc(NC(C)(C)C)n1,,inactive,inactive,inactive,inactive,inactive,,inactive,inactive,,,,,
Nc1cc2c3c(c1)C(c1ccccc1)=N[C@@H](NC(=O)c1cccnc1)C(=O)N3CC2,,inactive,inactive,inactive,inactive,inactive,,inactive,inactive,,,,,
ClC(Cl)c1ccccc1,,inactive,inactive,inactive,inactive,inactive,,inactive,inactive,,,,,
O=C(O)C(Cl)Cl,,inactive,inactive,inactive,inactive,inactive,,inactive,inactive,,,,,
CC(Cl)(Cl)C(=O)O,,inactive,inactive,inactive,inactive,inactive,,inactive,inactive,,,,,
c1ccc2c(c1)Nc1ccccc1S2,,inactive,,inactive,inactive,inactive,inactive,inactive,inactive,123 µM (active),,,,
CCCCN(CCCC)SN(C)C(=O)Oc1cccc2c1OC(C)(C)C2,,,inactive,,inactive,inactive,,inactive,inactive,,59.9 µM (active),54.1 µM (active),,
CCOP(=S)(Oc1ccc([N+](=O)[O-])cc1)c1ccccc1 (centres undefined),,inactive,inactive,inactive,inactive,inactive,,inactive,inactive,,,,,
O=C(O)C1C(C(=O)O)C2(Cl)C(Cl)=C(Cl)C1(Cl)C2(Cl)Cl (centres undefined),,inactive,,,inactive,inactive,inactive,,inactive,,,,,
CCOP(=S)(OCC)SCSCC,,inactive,inactive,inactive,inactive,inactive,,inactive,inactive,,,,,
COCCOCCO,,inactive,inactive,inactive,inactive,inactive,,inactive,inactive,,,,,
Cc1ccc([N+](=O)[O-])cc1C,,inactive,inactive,inactive,inactive,inactive,,inactive,inactive,,,,,
CCC(C)(C)c1ccc(O)cc1,,inactive,,,inactive,inactive,,,inactive,56.4 µM (active),,121 µM (active),105 µM (active),88 µM (active)
O=[N+]([O-])c1ccc(Cl)c(Cl)c1,,inactive,inactive,inactive,inactive,inactive,,inactive,inactive,,,,,
CCCN(CCC)c1c([N+](=O)[O-])cc(C(C)C)cc1[N+](=O)[O-],,,,,inactive,inactive,,,inactive,46.9 µM (active),52.1 µM (active),31.6 µM (active),44.1 µM (active),40.9 µM (active)
CSC(C)(C)C=NO,,inactive,inactive,inactive,inactive,inactive,,inactive,inactive,,,,,
c1cc2c3c(cccc3c1)CC2,,inactive,,,inactive,inactive,inactive,,inactive,,,,,
CN(C)C(=O)Cl,,inactive,inactive,inactive,inactive,inactive,,inactive,inactive,,,,,
CCC1(c2ccccc2)C(=O)N=C(O)NC1=O (centres undefined),,inactive,inactive,inactive,inactive,inactive,inactive,inactive,inactive,,,,,
CCCCCCCc1ccc(O)cc1,,inactive,inactive,inactive,inactive,inactive,,inactive,inactive,,,,,
ClC(Cl)(Cl)c1ccccc1,,inactive,inactive,inactive,inactive,inactive,inactive,inactive,inactive,,,,,
